Source: PubChem BioAssay (Tox21)
Records with an inconclusive call do not appear. Active and inactive are the calls of the source. Unless noted, calls follow the shape of the dose curve; as a rule, active = well fitted curve in the direction sought with a large enough effect in the repeat runs; inconclusive = weak or mixed curves; inactive = no such curve, though single readings can be large; an effect the other way counts as inactive or inconclusive.

Experiments:
[1] = qHTS assay to identify small molecule agonists of the RXR signaling pathway - cell viability counter screen (AID 1159529);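 also: HEK 293T cells carrying an RXR-alpha UAS beta-lactamase reporter; series mostly up to about 77 µM; nearly all actives have a fitted effect of over 50% in size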
Summary of the method: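 HEK 293T RXRa-bla cells, 2% CS-FBS; 5 h settle; cpd 16 h 37 C, 5% CO2; CellTiter-Glo 30 min RT, luminescence. Tetraoctyl ammonium bromide as positive control.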

[2] = qHTS assay to identify small molecule antagonists of the retinoid acid receptor (RAR) signaling pathway - cell viability counter screen (AID 1159551); also: nearly all actives have a fitted effect of over 35% in size
Summary of the method: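 C3RL4 cells were seeded overnight at 37 C, then treated with compounds plus 1 uM (final) retinol for 6 h at 37 C. Viability was read as ATP by CellTiter-Glo luminescence after 30 min at room temperature.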

[3] = qHTS assay to identify small molecule antagonists of the estrogen related receptor (ERR) signaling pathway from Tox21 library - cell viability counter screen (AID 1224834); also: nearly all actives have a fitted effect of over 30% in size
Summary of the method: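 ERR reporter cells were plated 6 h before compound addition, then exposed to test compounds in DMSO for 17.5 h at 37 C. Viability was read as CellTiter-Fluor fluorescence after a 30-minute incubation at 37 C.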

[4] = target: Luciferin 4-monooxygenase (Photinus pyralis) (UniProt P08659); experiment: qHTS assay to identify small molecule inhibitors of firefly luciferase (AID 1224835); also: series mostly up to about 120 µM; nearly all actives have a fitted effect of over 25% in size
Summary of the method: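 Inhibition of purified Photinus luciferase is measured by luminescence. Substrate levels (D-luciferin, ATP) sit at their KM values. Each compound is tested in a concentration series.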

[5] = qHTS assay to identify small molecule agonists of the constitutive androstane receptor (CAR) signaling pathway - cell viability counter screen (AID 1224836); also: series mostly up to about 92 µM; nearly all actives have a fitted effect of over 45% in size
Summary of the method: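 HepG2-CYP2B6-hCAR, 2500 cells/well, 4 h pre-incubation; cpd 15 conc + PK11195 0.75 uM final; 23 h, 37 C/5% CO2; CellTiter-Fluor, fluorescence.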

[6] = qHTS assay to identify small molecule antagonists of the constitutive androstane receptor (CAR) signaling pathway - cell viability counter screen (AID 1224837); also: series mostly up to about 92 µM; nearly all actives have a fitted effect of over 45% in size
Summary of the method: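 HepG2 cells stably expressing hCAR and a CYP2B6-2.2kb reporter were plated and pre-incubated 4 hr at 37 C/5% CO2, then given compounds at 15 concentrations plus 50 nM CITCO (final). After 23 hr, viability was read by CellTiter-Fluor fluorescence.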

[7] = target: Nuclear receptor subfamily 1 group I member 3 (Homo sapiens) (UniProt Q14994); experiment: qHTS assay to identify small molecule antagonists of the constitutive androstane receptor (CAR) signaling pathway (AID 1224838); also: nearly all actives have a fitted effect of over 40% in size
Summary of the method: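 HepG2 cells stably co-transfected with hCAR and a CYP2B6-2.2kb luciferase reporter were seeded 4 h before compound addition at 15 concentrations. Cells were stimulated with 50 nM CITCO (final) for 24 h at 37 C; luciferase luminescence was then read.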

[8] = target: Nuclear receptor subfamily 1 group I member 3 (Homo sapiens) (UniProt Q14994); experiment: qHTS assay to identify small molecule agonists of the constitutive androstane receptor (CAR) signaling pathway (AID 1224839);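 also: HepG2 cells stably carrying human CAR and a CYP2B6 luciferase reporter; series mostly up to about 92 µM; nearly all actives have a fitted effect of over 15% in size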
Summary of the method: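 HepG2-CYP2B6-hCAR cells, 2500/well, 4 h pre-incubation; compounds 15 conc.; PK11195 0.75 uM final; 24 h, 37 C/5% CO2; ONE-Glo luciferase read.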

[9] = qHTS assay to identify small molecule antagonists of the estrogen related receptor signaling pathway with the pleiotropic PPARgamma coactivator (PGC) from Tox21 10K library - cell viability counter screen (AID 1224840; active = well fitted cell-killing curve with a large enough effect in the repeat runs, not every such curve was filed as active; also: nearly all actives have a fitted effect of over 40% in size)
Summary of the method: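 PGC/ERR cells were seeded at 2,000 cells/well and left 6 hours at 37 C/5% CO2 before pin-tool addition of compounds in DMSO. After 17.5 hours at 37 C, CellTiter-Fluor was added and fluorescence read 30 minutes later.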

[10] = qHTS assay to identify small molecule antagonists of the estrogen related receptor signaling pathway with the pleiotropic PPARgamma coactivator (PGC) from Tox21 10K library (AID 1224841; call rule not given here; also: series mostly up to about 92 µM; actives are mostly falling curves and most rising ones were filed inactive; nearly all actives have a fitted effect of over 50% in size)
Summary of the method: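 PGC/ERR reporter cells were seeded at 2,000 cells/well and held 6 hours at 37 C/5% CO2 before pin-tool addition of compounds in DMSO. After 18 hours at 37 C, One-Glo was added and luminescence read after 30 minutes at room temperature.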

[11] = target: Thyrotropin receptor (Homo sapiens) (UniProt P16473); experiment: qHTS assay to identify small molecule agonists of the thyroid stimulating hormone receptor (TSHR) signaling pathway (AID 1224843; calls by dose curve; also: nearly all actives have a fitted effect of over 45% in size)
Summary of the method: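 Screening of the Tox21 10K collection used HEK293 cells engineered with TSHR at 800 cells per well. After a 30-min room-temperature compound exposure, HTRF cAMP reagents were added and fluorescence recorded 1 h later.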

[12] = qHTS assay to identify small molecule agonists of the hypoxia (HIF-1) signaling pathway - cell viability counter screen (AID 1224844; calls by dose curve; also: nearly all actives have a fitted effect of over 50% in size)
Summary of the method: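 HRE-bla ME-180 cells in medium with 0.5% dialyzed FBS were preincubated 5 hrs at 37C, exposed to compounds for 17 hrs, then viability was read as CellTiter-Glo luminescence after 30 min at room temperature, in the reporter wells.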

[13] = qHTS assay to identify small molecule agonists of the estrogen related receptor signaling pathway with the pleiotropic PPARgamma coactivator (PGC) from Tox21 10K library (AID 1224842); also: nearly all actives have a fitted effect of over 15% in size
Summary of the method: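 Luminescence from One-Glo (30 min, room temperature) measured after PGC/ERR cells had 18 h at 37 C with pinned compound (23 nL in DMSO). Cells had been seeded at 2,000 per well and pre-incubated 6 h.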
% is scaled to controls: 0 for no effect and ±100 for the full control effect.

Chain of Luciferin 4-monooxygenase (Photinus pyralis) (P08659 whole entry, looked up): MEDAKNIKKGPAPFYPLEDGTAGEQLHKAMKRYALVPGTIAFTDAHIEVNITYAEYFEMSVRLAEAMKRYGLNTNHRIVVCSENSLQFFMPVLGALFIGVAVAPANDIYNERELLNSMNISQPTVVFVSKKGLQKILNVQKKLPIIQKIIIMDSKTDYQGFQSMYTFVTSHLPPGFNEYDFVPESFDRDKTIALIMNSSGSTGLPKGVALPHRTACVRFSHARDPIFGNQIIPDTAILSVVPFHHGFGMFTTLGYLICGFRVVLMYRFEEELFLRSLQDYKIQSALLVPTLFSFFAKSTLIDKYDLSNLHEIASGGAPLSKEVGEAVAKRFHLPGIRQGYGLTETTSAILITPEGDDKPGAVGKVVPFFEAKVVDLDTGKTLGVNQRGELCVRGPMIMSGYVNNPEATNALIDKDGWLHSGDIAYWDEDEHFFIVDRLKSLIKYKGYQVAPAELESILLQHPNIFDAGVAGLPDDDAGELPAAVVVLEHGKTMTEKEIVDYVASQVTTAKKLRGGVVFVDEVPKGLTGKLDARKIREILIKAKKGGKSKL
Chain of Thyrotropin receptor (Homo sapiens) (P16473 whole entry, looked up): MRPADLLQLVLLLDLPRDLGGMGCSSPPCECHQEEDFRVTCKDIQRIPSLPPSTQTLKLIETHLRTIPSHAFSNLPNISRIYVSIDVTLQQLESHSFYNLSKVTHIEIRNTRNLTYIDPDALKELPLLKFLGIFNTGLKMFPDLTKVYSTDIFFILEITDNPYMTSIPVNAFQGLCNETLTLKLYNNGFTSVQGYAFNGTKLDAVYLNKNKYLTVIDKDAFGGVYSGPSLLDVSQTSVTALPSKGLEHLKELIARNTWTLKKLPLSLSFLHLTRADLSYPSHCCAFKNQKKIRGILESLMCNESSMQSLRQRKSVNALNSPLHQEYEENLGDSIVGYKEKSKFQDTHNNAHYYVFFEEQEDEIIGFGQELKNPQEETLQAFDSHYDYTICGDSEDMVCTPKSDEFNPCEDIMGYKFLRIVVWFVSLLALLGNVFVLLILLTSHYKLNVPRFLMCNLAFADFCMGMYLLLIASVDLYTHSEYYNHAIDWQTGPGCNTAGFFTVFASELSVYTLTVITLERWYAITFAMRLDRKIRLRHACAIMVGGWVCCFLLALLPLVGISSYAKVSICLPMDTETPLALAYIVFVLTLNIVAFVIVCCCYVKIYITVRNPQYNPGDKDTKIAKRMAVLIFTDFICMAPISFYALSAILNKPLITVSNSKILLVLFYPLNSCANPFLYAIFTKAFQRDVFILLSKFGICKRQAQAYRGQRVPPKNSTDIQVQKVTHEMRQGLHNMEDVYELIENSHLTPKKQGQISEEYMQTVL
Chain of Nuclear receptor subfamily 1 group I member 3 (Homo sapiens) (Q14994 whole entry, looked up): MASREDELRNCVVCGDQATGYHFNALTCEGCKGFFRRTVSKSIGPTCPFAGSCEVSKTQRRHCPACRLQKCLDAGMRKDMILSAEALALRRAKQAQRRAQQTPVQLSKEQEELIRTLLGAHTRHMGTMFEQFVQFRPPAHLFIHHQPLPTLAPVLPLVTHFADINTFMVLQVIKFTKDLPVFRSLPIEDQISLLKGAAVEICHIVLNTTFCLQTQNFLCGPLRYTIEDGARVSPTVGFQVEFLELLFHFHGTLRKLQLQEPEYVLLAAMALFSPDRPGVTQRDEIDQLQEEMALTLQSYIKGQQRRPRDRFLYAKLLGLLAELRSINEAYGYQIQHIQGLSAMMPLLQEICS

CC(=O)C(Cl)Cl
inactive: Potency [1] | Potency [2] | Potency [3] | Potency [4] | Potency [5] | Potency [6] | Potency [7] | Potency [8] | Potency [9] | Potency [10] | Potency [11] | Potency [12]

Nc1cc2c3c(c1)C(c1ccccc1)=N[C@@H](NC(=O)c1cccnc1)C(=O)N3CC2
inactive: Potency [1] | Potency [2] | Potency [3] | Potency [4] | Potency [5] | Potency [6] | Potency [7] | Potency [8] | Potency [9] | Potency [11] | Potency [12]

CC(N)=S
inactive: Potency [1] | Potency [2] | Potency [3] | Potency [4] | Potency [5] | Potency [6] | Potency [7] | Potency [9] | Potency [11] | Potency [12]

O=CNC(N1CCN(C(NC=O)C(Cl)(Cl)Cl)CC1)C(Cl)(Cl)Cl (configuration not stated)
inactive: Potency [1] | Potency [2] | Potency [3] | Potency [4] | Potency [5] | Potency [6] | Potency [7] | Potency [8] | Potency [9] | Potency [10] | Potency [11] | Potency [12]

[As]#[In]
inactive: Potency [1] | Potency [2] | Potency [3] | Potency [4] | Potency [5] | Potency [6] | Potency [7] | Potency [8] | Potency [9] | Potency [10] | Potency [11] | Potency [12]

ClCC(Cl)Cl
inactive: Potency [1] | Potency [2] | Potency [3] | Potency [4] | Potency [5] | Potency [6] | Potency [7] | Potency [8] | Potency [9] | Potency [11]

CCC/C(=N\OCC)C1=C(O)CC(CC(C)SCC)CC1=O (configuration not stated)
inactive: Potency [1] | Potency [2] | Potency [3] | Potency [4] | Potency [5] | Potency [6] | Potency [7] | Potency [9]

NC(=O)O
inactive: Potency [1] | Potency [2] | Potency [3] | Potency [4] | Potency [5] | Potency [6] | Potency [7] | Potency [9] | Potency [11] | Potency [12]

O=C(O)c1ccc2[nH]cc(CCCCN3CC=C(c4ccccc4)CC3)c2c1
inactive: Potency [1] | Potency [2] | Potency [3] | Potency [4] | Potency [5] | Potency [6] | Potency [7] | Potency [9] | Potency [11] | Potency [12]

CCOC(=O)CP(=O)(OCC)OCC
inactive: Potency [1] | Potency [2] | Potency [3] | Potency [4] | Potency [5] | Potency [6] | Potency [9] | Potency [10] | outcome [13] | Potency [11]

CC1=C(C(=O)O)N2C(=O)[C@@H](N)[C@H]2SC1
inactive: activity change, negative = cytotoxicity [1] 1.45% [at 15.8 µM] | activity change, negative = cytotoxicity [2] -0.0172% [at 19 µM] | viability change, negative = cytotoxic [3] 3.67% [at 19 µM] | activity change, negative = inhibition [4] -0.398% [at 23.6 µM] | viability change, negative = cytotoxic [5] 4.01% [at 19 µM] | activity change, negative = cytotoxicity [6] 0.992% [at 19 µM] | activation [8] -1.84% [at 19 µM] | viability change, negative = cytotoxic [9] -5.15% [at 19 µM] | activity, negative = inhibition [10] 1.75% [at 19 µM] | activation [13] 0.483% [at 19 µM] | activation [11] 0.53% [at 19 µM]

CN1CCC(O)(c2ccc(F)cc2)C(C(=O)c2ccc(F)cc2)C1 (configuration not stated)
inactive: Potency [1] | Potency [2] | Potency [3] | Potency [4] | Potency [5] | Potency [6] | Potency [8] | Potency [9] | Potency [10] | Potency [11] | Potency [12]

O=P(O)(Oc1ccccc1)Oc1ccccc1
inactive: Potency [1] | Potency [2] | Potency [3] | Potency [4] | Potency [5] | Potency [6] | Potency [7] | Potency [8] | Potency [9] | Potency [11]

O=C1OC(CCN2CCCCC2)OC1(c1ccccc1)c1ccccc1 (configuration not stated)
inactive: Potency [1] | Potency [2] | Potency [3] | Potency [4] | Potency [5] | Potency [6] | Potency [7] | Potency [8] | Potency [9] | Potency [11] | Potency [12]

COP(N)(=S)Oc1ccccc1C(=O)OC(C)C (configuration not stated)
inactive: Potency [1] | Potency [2] | Potency [3] | Potency [4] | Potency [5] | Potency [6] | Potency [7] | Potency [9] | Potency [11]
